Test results: the supplement of paper PMC10849652
The full data set covers some 8,800 targets. This sample favours those with a hit. About 0.5% of all pairs of compound and target were hits. A number with no mark means an inactive call.

Experiments:
Assay in all cases: log2 fold change, soluble protein after heating vs DMSO (PISA); higher = thermal stabilisation; K562 lysate, 10 uM; active = over 0.2 and 3.5 SD of the protein, either way, in both replicates (recomputed)
quisinostat = compound: Cn1cc(CNCC2CCN(c3ncc(C(=O)NO)cn3)CC2)c2ccccc21 [quisinostat]
Outline: (§1)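 Log-two fold change in thermal stability relative to solvent controls is reported from duplicates. For each sample, crude K562 extract from dounce-homogenised pellets in PBS pH 7.4 with 1 mM MgCl2, at 1 mg/mL protein, was treated with 10 μM compound for 30 min. Aliquots heated for 3 min across 48°C-58°C were pooled, brought to 0.5% NP-40 at 4°C and cleared at 21,000xg for 90 min. The supernatant was quantified by TMTpro 16plex LC-MS/MS with channel sums equalised.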

[1] = compound: NC(=O)Nc1cc(-c2cccc(F)c2)sc1C(=O)N[C@H]1CCCNC1
Outline: as §1

[2] = compound: O=C1NC(=O)C(c2cnc3ccccn23)=C1c1cn2c3c(cc(F)cc13)CN(C(=O)N1CCCCC1)CC2
Outline: as §1

entospletinib = compound: c1cn2cc(-c3ccc4cn[nH]c4c3)nc(Nc3ccc(N4CCOCC4)cc3)c2n1 [entospletinib]
Outline: as §1

nilotinib = compound: Cc1cn(-c2cc(NC(=O)c3ccc(C)c(Nc4nccc(-c5cccnc5)n4)c3)cc(C(F)(F)F)c2)cn1 [nilotinib]
Outline: as §1

[3] = compound: Cc1nc(Nc2n[nH]c3c2CN(C(=O)N[C@H](CN(C)C)c2ccccc2)C3(C)C)c2sccc2n1
Outline: as §1

dasatinib = compound: Cc1nc(Nc2ncc(C(=O)Nc3c(C)cccc3Cl)s2)cc(N2CCN(CCO)CC2)n1 [dasatinib]
Outline: as §1

[4] = compound: Cc1ncc(-c2ccnc(Nc3ccc(S(C)(=O)=O)cc3)n2)n1C(C)C
Outline: as §1

[5] = compound: Cn1cc(-c2ccc3c(c2)CCN3C(=O)Cc2cccc(C(F)(F)F)c2)c2c(N)ncnc21
Outline: as §1

tipifarnib = compound: Cn1cncc1[C@@](N)(c1ccc(Cl)cc1)c1ccc2c(c1)c(-c1cccc(Cl)c1)cc(=O)n2C [tipifarnib]
Outline: as §1

[6] = compound: NC1(c2ccc(-c3nc4ccn5c(=O)[nH]nc5c4cc3-c3ccccc3)cc2)CCC1
Outline: as §1

[7] = compound: NCC(=O)Nc1ccc(-n2nc(C(F)(F)F)cc2-c2ccc3c(ccc4ccccc43)c2)cc1
Outline: as §1

vorinostat = compound: O=C(CCCCCCC(=O)Nc1ccccc1)NO [vorinostat]
Outline: as §1

silmitasertib = compound: O=C(O)c1ccc2c(c1)nc(Nc1cccc(Cl)c1)c1ccncc12 [silmitasertib]
Outline: as §1

[8] = compound: NC(=O)c1cnc(N[C@@H]2CCCC[C@@H]2N)nc1Nc1cccc(-n2nccn2)c1
Outline: as §1

UniProt O60237, sequence (O60237 whole entry, looked up): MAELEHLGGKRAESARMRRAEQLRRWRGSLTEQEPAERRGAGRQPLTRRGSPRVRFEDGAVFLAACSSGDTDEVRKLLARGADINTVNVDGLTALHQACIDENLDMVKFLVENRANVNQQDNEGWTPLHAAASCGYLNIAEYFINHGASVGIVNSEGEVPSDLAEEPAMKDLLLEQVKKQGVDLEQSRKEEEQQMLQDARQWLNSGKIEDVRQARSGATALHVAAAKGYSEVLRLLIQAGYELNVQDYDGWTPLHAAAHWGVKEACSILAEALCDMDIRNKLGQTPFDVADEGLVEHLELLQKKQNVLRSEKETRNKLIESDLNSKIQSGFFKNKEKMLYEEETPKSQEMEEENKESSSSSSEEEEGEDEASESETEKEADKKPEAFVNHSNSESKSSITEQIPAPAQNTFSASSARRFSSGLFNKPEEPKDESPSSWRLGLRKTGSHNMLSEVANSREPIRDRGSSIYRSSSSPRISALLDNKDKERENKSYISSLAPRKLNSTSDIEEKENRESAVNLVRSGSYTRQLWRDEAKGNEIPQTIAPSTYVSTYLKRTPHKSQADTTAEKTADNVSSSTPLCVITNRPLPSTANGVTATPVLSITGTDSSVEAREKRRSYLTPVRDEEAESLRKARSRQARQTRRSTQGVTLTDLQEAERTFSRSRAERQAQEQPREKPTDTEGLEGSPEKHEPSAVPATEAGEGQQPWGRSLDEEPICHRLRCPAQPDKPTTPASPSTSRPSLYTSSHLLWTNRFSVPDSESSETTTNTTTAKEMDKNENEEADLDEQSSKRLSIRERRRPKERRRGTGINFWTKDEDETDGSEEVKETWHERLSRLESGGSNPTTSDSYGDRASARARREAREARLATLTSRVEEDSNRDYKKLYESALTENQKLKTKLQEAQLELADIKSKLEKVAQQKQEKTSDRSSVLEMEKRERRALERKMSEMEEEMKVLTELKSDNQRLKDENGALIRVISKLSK
UniProt Q8TAE6, sequence (Q8TAE6 whole entry, looked up): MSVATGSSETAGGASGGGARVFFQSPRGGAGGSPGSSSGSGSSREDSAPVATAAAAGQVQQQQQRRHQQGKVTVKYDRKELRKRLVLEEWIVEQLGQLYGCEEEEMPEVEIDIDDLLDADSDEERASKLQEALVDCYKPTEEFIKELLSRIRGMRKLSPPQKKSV
UniProt Q15173, sequence (Q15173 whole entry, looked up): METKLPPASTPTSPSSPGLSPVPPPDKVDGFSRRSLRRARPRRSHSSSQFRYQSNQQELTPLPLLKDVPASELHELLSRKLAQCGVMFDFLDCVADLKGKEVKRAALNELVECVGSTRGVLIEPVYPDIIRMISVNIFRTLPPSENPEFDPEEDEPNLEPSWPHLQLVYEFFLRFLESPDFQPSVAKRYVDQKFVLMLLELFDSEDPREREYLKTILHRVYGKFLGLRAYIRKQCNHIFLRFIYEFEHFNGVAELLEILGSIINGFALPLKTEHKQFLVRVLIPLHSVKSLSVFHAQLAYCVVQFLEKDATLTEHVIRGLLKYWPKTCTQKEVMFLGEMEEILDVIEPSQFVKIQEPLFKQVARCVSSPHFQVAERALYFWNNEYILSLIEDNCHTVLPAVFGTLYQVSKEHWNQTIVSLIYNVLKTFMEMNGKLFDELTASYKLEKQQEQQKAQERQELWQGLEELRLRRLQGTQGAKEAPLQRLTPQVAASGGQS
UniProt P60673, sequence (P60673 whole entry, looked up): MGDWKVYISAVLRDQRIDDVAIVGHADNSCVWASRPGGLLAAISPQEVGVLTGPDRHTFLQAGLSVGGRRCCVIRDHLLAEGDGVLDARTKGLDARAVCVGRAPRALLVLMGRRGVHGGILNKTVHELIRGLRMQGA
UniProt O75928, sequence (O75928 whole entry, looked up): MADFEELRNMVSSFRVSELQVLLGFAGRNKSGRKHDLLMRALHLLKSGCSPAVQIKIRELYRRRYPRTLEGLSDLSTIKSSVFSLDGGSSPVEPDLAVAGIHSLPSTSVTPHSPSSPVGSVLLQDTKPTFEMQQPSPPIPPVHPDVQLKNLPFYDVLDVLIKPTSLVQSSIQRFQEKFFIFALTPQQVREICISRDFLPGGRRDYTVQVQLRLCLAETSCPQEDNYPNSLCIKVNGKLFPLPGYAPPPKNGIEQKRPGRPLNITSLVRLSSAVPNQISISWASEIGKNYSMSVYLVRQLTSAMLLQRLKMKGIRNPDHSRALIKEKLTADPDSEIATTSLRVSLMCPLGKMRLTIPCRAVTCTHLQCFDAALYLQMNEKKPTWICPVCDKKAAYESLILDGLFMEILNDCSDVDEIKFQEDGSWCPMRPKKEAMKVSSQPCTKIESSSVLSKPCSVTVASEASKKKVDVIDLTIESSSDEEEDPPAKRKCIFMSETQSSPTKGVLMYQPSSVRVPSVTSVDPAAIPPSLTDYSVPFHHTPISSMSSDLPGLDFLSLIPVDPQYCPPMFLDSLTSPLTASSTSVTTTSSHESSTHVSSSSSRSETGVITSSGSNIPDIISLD
UniProt P54277, sequence (P54277 whole entry, looked up): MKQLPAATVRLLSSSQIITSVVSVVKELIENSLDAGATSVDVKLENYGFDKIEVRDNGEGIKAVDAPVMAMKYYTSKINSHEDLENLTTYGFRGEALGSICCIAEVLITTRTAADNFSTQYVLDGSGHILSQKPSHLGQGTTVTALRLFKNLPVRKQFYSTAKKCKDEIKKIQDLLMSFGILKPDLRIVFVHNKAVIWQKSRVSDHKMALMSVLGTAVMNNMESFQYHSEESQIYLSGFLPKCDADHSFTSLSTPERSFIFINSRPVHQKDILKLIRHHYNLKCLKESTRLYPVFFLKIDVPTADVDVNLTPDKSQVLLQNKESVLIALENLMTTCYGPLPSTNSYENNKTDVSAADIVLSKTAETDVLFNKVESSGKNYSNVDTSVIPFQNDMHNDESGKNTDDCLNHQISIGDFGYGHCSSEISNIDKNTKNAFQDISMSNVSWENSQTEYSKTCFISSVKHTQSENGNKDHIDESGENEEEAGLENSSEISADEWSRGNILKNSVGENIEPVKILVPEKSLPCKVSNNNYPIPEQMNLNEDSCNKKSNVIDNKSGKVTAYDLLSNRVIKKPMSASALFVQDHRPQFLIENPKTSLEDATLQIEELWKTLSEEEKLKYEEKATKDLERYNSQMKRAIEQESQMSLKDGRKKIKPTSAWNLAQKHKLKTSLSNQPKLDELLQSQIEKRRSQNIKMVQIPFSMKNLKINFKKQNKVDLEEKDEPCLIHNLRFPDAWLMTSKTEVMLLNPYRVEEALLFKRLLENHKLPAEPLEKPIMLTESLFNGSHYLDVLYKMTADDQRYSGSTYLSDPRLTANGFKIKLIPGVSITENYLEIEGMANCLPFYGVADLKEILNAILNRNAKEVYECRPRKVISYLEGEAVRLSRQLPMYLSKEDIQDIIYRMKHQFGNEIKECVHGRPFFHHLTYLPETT
UniProt O94806, sequence (O94806 whole entry, looked up): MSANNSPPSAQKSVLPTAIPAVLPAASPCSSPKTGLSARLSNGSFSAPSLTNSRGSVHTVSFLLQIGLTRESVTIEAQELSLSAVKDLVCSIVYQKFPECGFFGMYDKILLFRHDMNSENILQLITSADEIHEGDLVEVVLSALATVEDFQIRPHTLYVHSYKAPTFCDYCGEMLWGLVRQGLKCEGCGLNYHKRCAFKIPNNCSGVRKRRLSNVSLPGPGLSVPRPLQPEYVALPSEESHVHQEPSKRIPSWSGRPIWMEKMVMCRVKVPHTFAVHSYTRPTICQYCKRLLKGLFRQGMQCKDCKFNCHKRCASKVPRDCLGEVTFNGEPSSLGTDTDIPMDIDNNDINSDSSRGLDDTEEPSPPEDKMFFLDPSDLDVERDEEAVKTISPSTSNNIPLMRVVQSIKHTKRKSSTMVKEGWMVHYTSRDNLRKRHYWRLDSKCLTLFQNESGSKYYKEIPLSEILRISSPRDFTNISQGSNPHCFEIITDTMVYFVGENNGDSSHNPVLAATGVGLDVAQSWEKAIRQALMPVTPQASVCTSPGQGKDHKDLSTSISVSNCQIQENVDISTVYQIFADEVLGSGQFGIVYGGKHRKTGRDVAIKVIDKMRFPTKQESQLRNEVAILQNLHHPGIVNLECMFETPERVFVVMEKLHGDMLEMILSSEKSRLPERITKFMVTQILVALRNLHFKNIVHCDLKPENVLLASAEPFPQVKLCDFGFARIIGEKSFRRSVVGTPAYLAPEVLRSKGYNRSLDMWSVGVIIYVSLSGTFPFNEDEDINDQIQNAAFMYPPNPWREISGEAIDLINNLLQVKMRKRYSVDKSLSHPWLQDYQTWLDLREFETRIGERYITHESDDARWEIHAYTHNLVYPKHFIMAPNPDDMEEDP
UniProt Q96LW4, sequence (Q96LW4 whole entry, looked up): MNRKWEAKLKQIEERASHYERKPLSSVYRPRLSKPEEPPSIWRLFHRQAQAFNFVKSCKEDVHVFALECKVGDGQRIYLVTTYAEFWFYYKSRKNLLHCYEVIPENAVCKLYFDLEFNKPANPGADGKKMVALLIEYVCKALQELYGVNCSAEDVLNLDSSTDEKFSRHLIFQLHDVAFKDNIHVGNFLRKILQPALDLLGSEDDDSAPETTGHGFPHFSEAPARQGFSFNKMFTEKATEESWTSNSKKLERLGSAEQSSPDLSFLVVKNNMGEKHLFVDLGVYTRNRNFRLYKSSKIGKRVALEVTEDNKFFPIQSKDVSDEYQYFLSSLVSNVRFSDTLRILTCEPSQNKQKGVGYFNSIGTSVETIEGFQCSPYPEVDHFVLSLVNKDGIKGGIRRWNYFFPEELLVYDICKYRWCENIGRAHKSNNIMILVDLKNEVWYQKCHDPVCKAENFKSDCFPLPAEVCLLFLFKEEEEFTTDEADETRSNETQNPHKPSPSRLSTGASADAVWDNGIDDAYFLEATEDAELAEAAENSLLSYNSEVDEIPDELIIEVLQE
UniProt Q15004, sequence (Q15004 whole entry, looked up): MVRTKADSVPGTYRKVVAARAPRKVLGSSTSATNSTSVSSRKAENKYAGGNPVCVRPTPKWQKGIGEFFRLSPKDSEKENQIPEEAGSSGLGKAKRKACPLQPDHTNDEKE

| Target | log2 fold change (quisinostat) | log2 fold change [1] | log2 fold change [2] | log2 fold change (entospletinib) | log2 fold change (nilotinib) | log2 fold change [3] | log2 fold change (dasatinib) | log2 fold change [4] | log2 fold change [5] | log2 fold change (tipifarnib) | log2 fold change [6] | log2 fold change [7] | log2 fold change (vorinostat) | log2 fold change (silmitasertib) | log2 fold change [8] |
| --- | --- | --- | --- | --- | --- | --- | --- | --- | --- | --- | --- | --- | --- | --- | --- |
| PHOSPHO2 (UniProt C9JD35) | 0.073 | -0.102 | 0.004 | 0.155 |  |  |  |  |  |  |  |  |  |  |  |
| PRIMPOL (UniProt Q96LW4) | -0.039 | 0 | -0.028 | 0.029 | 0.112 | -0.089 | 0.034 | -0.15 | -0.037 | 0.17 | -0.126 | -0.03 | -0.337 (active) | 0.034 |  |
| POLR2F (UniProt U3KPV3) |  |  |  | -0.113 |  |  | -0.024 |  | 0.038 |  |  |  |  |  |  |
| PRKDC (UniProt P78527) | -0.093 | 0.004 | 0.207 | 0.013 | -0.015 | -0.01 |  | 0.188 | 0.038 | -0.011 | -0.073 | -0.089 | -0.426 (active) | 0.762 (active) | 0.123 |
| PPT2, A0A140T9Y1 |  |  |  |  | -0.054 | 0.086 |  | 0.089 |  | 0.1 |  |  |  |  |  |
| PFKFB4 (UniProt Q16877) | 0.059 | -0.024 | -0.031 | 0.051 |  |  | 0.009 |  | -0.045 |  | 0.013 | 0.007 | -0.369 (active) | 0 | 0.015 |
| PHF14 (UniProt O94880) |  |  |  | 0.039 | -0.127 | -0.203 | -0.1 | 0.082 | 0.085 | 0.073 |  | -0.062 |  |  | -0.077 |
| PHGDH, A0A286YFE1 |  |  |  |  |  |  | 0.086 |  | 0.258 |  |  |  |  |  | -0.29 |
| PIAS2 (UniProt O75928) | 0.061 | 0.004 | -0.054 | 0.01 | -0.019 | -0.005 | -0.097 | 0.068 | -0.026 | -0.086 | 0.025 | 0.469 (active) | -0.334 (active) | -0.091 |  |
| PCBP2 (UniProt F8VRH0) | 0.034 | -0.059 | 0.006 |  | -0.221 | -0.532 |  | -0.063 |  | -0.167 | 0.003 |  | -0.982 (active) | -0.441 | 0.232 |
| PICALM (UniProt H0YCY1) |  |  |  |  |  |  |  |  |  |  | 0.013 |  | 0.202 | -0.07 |  |
| PECR (UniProt Q9BY49) |  |  |  | 0.115 |  |  |  |  |  |  |  |  |  |  |  |
| PDIA4, A0A499FI48 | -0.02 | 0.164 | 0.045 |  |  |  | -0.004 |  | 0.044 |  |  |  |  |  |  |
| PIK3CG (UniProt P48736) | -0.139 | 0.013 | -0.027 | -0.073 | 0.004 | -0.022 |  | 0.079 | 0.097 | 0.003 | -0.017 | -0.111 | -0.037 | 0.04 |  |
| PLXND1 (UniProt Q9Y4D7) | -0.093 | -0.047 | 0.018 |  | -0.006 | 0.043 | -0.045 | 0.092 | 0.013 | 0.014 | 0.094 |  | -0.132 | 0.174 |  |
| PPM1H (UniProt Q9ULR3) | -0.036 | -0.041 | -0.045 | -0.002 |  |  | 0 |  | 0.001 |  | -0.07 | -0.004 | 0.206 | -0.05 | 0 |
| PPP1R12B isoform 6 (UniProt O60237) | -0.531 (active) | 0.006 | -0.005 | -0.052 |  |  | -0.065 |  | 0.134 |  | -0.075 | 0.168 | -0.063 | 0.091 | 0.05 |
| NA (UniProt Q4G0T1) | 0.034 | 0.054 | -0.036 |  |  |  | 0.054 |  | 0.095 |  | 0.062 |  | -0.027 | 0.092 |  |
| PCBP2 (UniProt F8W0G4) |  |  |  | -0.088 | 0.034 | -0.092 | -0.138 | -0.154 | 0 | -0.298 | 0.053 | 0.083 | -0.058 | 0.025 |  |
| PPME1 (UniProt Q9Y570) |  |  |  | -0.063 |  |  | 0.032 |  | -0.08 |  | 0.027 |  | -0.673 (active) | 0.185 | 0.048 |
| PPP2R5B (UniProt Q15173) | 0.058 | -0.025 | -0.065 | 0.028 |  |  | 0.018 |  | 0.021 |  | -0.015 | 0.077 | -0.075 | -0.007 | 0.011 |
| PPP1R14C (UniProt Q8TAE6) |  |  |  | -0.046 | 0.075 | -0.003 | 0.105 | -0.043 | -0.173 | 0.073 |  | -0.061 |  |  | -0.184 |
| PRKD3 (UniProt O94806) | -0.014 | -0.174 | 0.076 | 0.013 | 0.054 | -0.086 |  | -0.03 |  | 0.087 | 0.054 | -0.116 | -0.182 | 0.224 | 0.001 |
| PFN3 (UniProt P60673) | -0.349 | -0.044 | -0.142 | -0.134 | -0.104 | 0.001 |  | 0.033 |  | -0.083 |  | 0.158 |  |  | -0.087 |
| PYGO2 (UniProt Q9BRQ0) | 0.016 | -0.015 | -0.003 | 0.269 (active) | 0.01 | 0.044 | -0.028 | 0.063 | 0.004 | -0.02 | 0.029 |  | 0.151 | -0.067 |  |
| PHC1 (UniProt P78364) | -0.003 | 0.003 | 0.151 | 0.073 | 0.054 | 0.023 | 0.087 | -0.024 | -0.049 | -0.02 |  | 0.042 |  |  |  |
| PMS1 (UniProt P54277) | -0.086 | 0.041 | 0.026 | -0.011 | -0.022 | 0 | -0.011 | -0.001 | 0.017 | 0.058 | -0.029 | 0.01 | -0.342 (active) | 0.018 |  |
| PCLAF (UniProt Q15004) | -0.044 | -0.018 | -0.025 | 0.009 | -0.115 | 0.081 | 0.001 | 0.02 | -0.087 | 0.018 | 0.094 | 0.022 | -0.29 (active) | -0.029 |  |
| PDE4DIP (UniProt E9PS60) | -0.256 | -0.205 | 0.039 | 0.103 | -0.074 | 0.052 | -0.158 | -0.045 | -0.073 | 0.081 | -0.025 | 0.002 | -0.157 | 0.082 |  |
